Assay outcomes as filed in PubChem BioAssay.
TDP1 inh: qHTS Assay for Inhibitors of Tyrosyl-DNA Phosphodiesterase (TDP1); recombinant TDP1, AlphaScreen DNA substrate cleavage; Potency, µM (highest dose often 130 µM), for the others: at the highest dose activity change, negative = inhibition, most hits filed as inhibitors; hit rate 0.28% among 350,000; further: potency means the concentration at half of the fitted maximal effect; on the % scale 0 is the no-effect control and ±100 the full control effect; nearly all actives have a fitted effect of over 40% in size
Target sequence (Q9NUW8 whole entry, looked up): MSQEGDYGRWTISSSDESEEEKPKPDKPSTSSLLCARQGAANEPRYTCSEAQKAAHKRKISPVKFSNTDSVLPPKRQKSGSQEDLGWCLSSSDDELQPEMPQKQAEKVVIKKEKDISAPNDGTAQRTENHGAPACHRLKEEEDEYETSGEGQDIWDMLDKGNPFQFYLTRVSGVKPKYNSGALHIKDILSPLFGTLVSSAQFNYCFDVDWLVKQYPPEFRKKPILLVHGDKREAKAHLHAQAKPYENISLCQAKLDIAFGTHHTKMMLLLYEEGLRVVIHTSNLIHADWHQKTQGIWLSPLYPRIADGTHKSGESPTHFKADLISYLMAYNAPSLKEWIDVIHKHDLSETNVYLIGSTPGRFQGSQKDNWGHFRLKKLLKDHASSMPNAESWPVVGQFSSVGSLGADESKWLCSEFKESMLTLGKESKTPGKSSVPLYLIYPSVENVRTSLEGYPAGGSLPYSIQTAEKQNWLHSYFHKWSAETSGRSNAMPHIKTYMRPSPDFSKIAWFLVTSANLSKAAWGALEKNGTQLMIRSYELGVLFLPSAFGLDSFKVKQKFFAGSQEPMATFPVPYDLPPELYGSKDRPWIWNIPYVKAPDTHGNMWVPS
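Signal: AlphaScreen proximity between streptavidin donor and anti-FITC acceptor beads on intact substrate. Reaction: Tdp1 1 nM, substrate 15 nM final, 5 min RT after 15 min compound preincubation.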
miR-21 reporter: qHTS Assay for Modulators of miRNAs and/orActivators of miR-21. HeLa miR-21 FLuc reporter, luciferase, 48 h. Potency, µM (doses to about 38.3 µM), inactives show at the highest dose activity change, positive = activation, actives largely listed as activators. 340,000 tested, under 10 active. AID 2288, 2010;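 further: % of control where 0% means no effect; miR-21 action dims this reporter so a rising signal means less miR-21 action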
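HeLa cells endogenously expressing miR-21, stably carrying CMV-driven firefly luciferase with a downstream miR-21 binding site, 2000 cells/well. Titrations up to approximately 40 uM, 48 hours; luciferase luminescence read.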
uPA surface inh: qHTS for Inhibitors of Cell Surface uPA Generation. cell surface uPA generation assay, qHTS. Potency, µM (top dose mostly 38.3 µM), for inactives: at the top dose activity change, negative = inhibition, hits mostly inhibitors. hit rate 0.31% among 330,000; active means well fitted inhibition curve with a large enough effect; inconclusive means small, poorly fitted or top-dose-only effect; inactive means no such curve, though single readings can be large or run the other way; tested in mouse RAW 264.7 cells; further: potency means the concentration at half of the fitted maximal effect; on the % scale 0 is the no-effect control and ±100 the full control effect; nearly all actives have a fitted effect of over 55% in size
TDP1 cell noCPT: qHTS for Inhibitors of human tyrosyl-DNA phosphodiesterase 1 (TDP1): qHTS in cells in absence of CPT; hit rate 15% among 420,000; DT40 Tdp1-/- hTDP1 cells, no CPT, ATP luminescence, 48 h; Potency, µM (doses to about 46.2 µM), without a hit: at the highest dose activity change, negative = growth inhibition, usual class: inhibitors; AID 686978, 2013; further: potency means the concentration at half of the fitted maximal effect; on the % scale 0 is the no-effect control and ±100 the full control effect; nearly all actives have a fitted effect of over 55% in size
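Camptothecin absent (DMSO only). Human TDP1-complemented DT40 knockout cells, 400 cells/well, 37 °C for minimum 48 hr; ATP measured via CellTiter-Glo, 30 min dark incubation, luminescence.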
TDP1 cell CPT: qHTS for Inhibitors of human tyrosyl-DNA phosphodiesterase 1 (TDP1): qHTS in cells in presence of CPT; Potency, µM (titrated, usually from 46.2 µM), without a hit: at the top dose activity change, negative = growth inhibition, hits mostly inhibitors; chicken DT40 Tdp1-/-;hTDP1 cells + 20 nM CPT, ATP luminescence, 48 h; hit rate 12% among 420,000; further: potency means the concentration at half of the fitted maximal effect; on the % scale 0 is the no-effect control and ±100 the full control effect; nearly all actives have a fitted effect of over 55% in size
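Chicken DT40 Tdp1-/- cells stably complemented with human TDP1 were seeded at 400 cells/well in medium containing 20 nM camptothecin, exposed to pin-transferred compounds, and grown at 37 °C for at least 48 hr. Viability was read as ATP luminescence.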
The depositor's hits bear a star; [ ] = remark or other dose. The list is not random: actives were taken first. Their share in the collection is about 16%. Unless noted, the call rests on the fitted dose curve; in most records, active means well fitted curve in the direction sought with a large enough effect; inconclusive means small, poorly fitted or top-dose-only effect, or another doubt; inactive means no such curve, though single readings can be large; an effect the other way counts as inactive or inconclusive.

`O[Si](CCCN1CCCCC1)(c1ccc(F)cc1)C1CCCCC1` (centres undefined) gave TDP1 inh 10%[56.1 µM], uPA surface inh 23%, TDP1 cell noCPT 26µM* and TDP1 cell CPT inconclusive.
`CCN1C(=O)[C@@H]2[C@@H](c3ccc(-c4ccc(F)cc4)c(OC)c3)N3CCC[C@@]3(C(=O)OC)[C@@H]2C1=O` gave TDP1 inh 4%, uPA surface inh 4%, TDP1 cell noCPT inconclusive and TDP1 cell CPT 23µM*.
`O=C(O)CN1C(=O)C(=O)N(Cc2ccc(C(F)(F)F)cc2)C1=O` gave miR-21 reporter -2%, uPA surface inh 2%, TDP1 cell noCPT 15% and TDP1 cell CPT 4%.
Screening C[C@@H](C(=O)Nc1cccnc1)n1c(=O)[nH]c2ccccc2c1=O returned TDP1 inh 1%, miR-21 reporter 1%, uPA surface inh 1%, TDP1 cell noCPT -22% and TDP1 cell CPT -4%.
For Cc1ccc(/C=C/C(=O)c2nc3ccccc3[nH]2)cc1 the results were TDP1 inh 2%, miR-21 reporter -5%, uPA surface inh 1%, TDP1 cell noCPT 16µM* and TDP1 cell CPT 21µM*.
For Cc1ccc(C(=O)NCCc2cc3ccc(C)c(C)c3[nH]c2=O)cc1[N+](=O)[O-] the results were TDP1 inh 1%, miR-21 reporter -4%, uPA surface inh -2%, TDP1 cell noCPT inconclusive and TDP1 cell CPT 10µM*.
Screening CCOc1cc(OCC)cc(C(=O)N2CCC[C@H]2C(=O)N2CCC[C@H]2C(=O)NCc2ccncc2)c1 returned TDP1 cell noCPT -16% and TDP1 cell CPT -9%.
`Cc1ccc(C(=O)c2cn(Cc3cc(C)ccc3C)c3nc(C)ccc3c2=O)cc1` gave TDP1 inh 2%, miR-21 reporter 13%, TDP1 cell noCPT 21µM* and TDP1 cell CPT inconclusive.
`Cc1ccc(-c2c(C(=O)N/N=C/c3cccnc3)nnn2-c2nonc2N)cc1` gave TDP1 inh 1%, miR-21 reporter 0%, uPA surface inh -6%, TDP1 cell noCPT -29% and TDP1 cell CPT -10%.
O=c1c2cc(NC(=S)NC3CCN(Cc4ccccc4)CC3)ccc2nc2n1CCCCC2 was read as TDP1 inh -3%, miR-21 reporter 1%, uPA surface inh -11%, TDP1 cell noCPT 15µM* and TDP1 cell CPT inconclusive.
`O=C(NCc1ccco1)C1CCN(c2nc3ccccc3n2Cc2ccc(F)cc2)CC1` gave TDP1 inh 5%, miR-21 reporter 12%, uPA surface inh -11%, TDP1 cell noCPT 16µM* and TDP1 cell CPT inconclusive.
`CC(OC(=O)Cc1n[nH]c(=O)c2ccccc12)C(=O)Nc1ccc(Cl)cn1` (centres undefined) gave TDP1 inh 6%[56.1 µM], miR-21 reporter 3%, uPA surface inh -4%, TDP1 cell noCPT inconclusive and TDP1 cell CPT inconclusive.
CC1(C)C=C2C(=NN(c3ccccc3)C(N)=C2C#N)CO1 was read as miR-21 reporter -8%, uPA surface inh -5%, TDP1 cell noCPT inconclusive and TDP1 cell CPT 13µM*.
`Cc1cccc(C)c1NC(=O)C(CCc1ccccc1)n1c(=O)c(-c2cc3ccccc3[nH]2)nc2ccccc21` (centres undefined) gave TDP1 cell noCPT 6.5µM* and TDP1 cell CPT 7.3µM*.
Screening Cc1cc(Br)ccc1NC(=O)CSc1c2c(nc3ccccc13)CCC2 returned TDP1 inh 2%, miR-21 reporter 14%, TDP1 cell noCPT 12µM* and TDP1 cell CPT 15µM*.
COc1cccc(N2CCN(C(=O)c3cc(-c4ccc(F)cc4)[nH]c3C)CC2)c1 was read as miR-21 reporter 14%, uPA surface inh 8%, TDP1 cell noCPT 21µM* and TDP1 cell CPT 15µM*.
For O=C(OCc1nc2ccccc2s1)c1cccc(S(=O)(=O)N2CCOCC2)c1 the results were TDP1 inh 2%, miR-21 reporter -40%, uPA surface inh -6%, TDP1 cell noCPT 16% and TDP1 cell CPT 9%.
Screening CCN1C(=O)[C@@H]2[C@@H](c3ccc(-c4ccccc4)cc3)N3CCC[C@@]3(C(=O)OC)[C@@H]2C1=O returned TDP1 inh 2%, uPA surface inh 3%, TDP1 cell noCPT inconclusive and TDP1 cell CPT 21µM*.
COc1cc(C=C2C(=O)OC(c3ccccc3)OC2=O)cc(Br)c1O (centres undefined) was read as TDP1 inh 7%, miR-21 reporter -3%, uPA surface inh 3%, TDP1 cell noCPT 23µM* and TDP1 cell CPT inconclusive.
For CC1Cc2cc(S(=O)(=O)N3CCN(c4ccc(Cl)cc4)CC3)ccc2N1C(=O)C1CC1 (centres undefined) the results were TDP1 inh 0%, miR-21 reporter 2%, uPA surface inh -2%, TDP1 cell noCPT 13µM* and TDP1 cell CPT 16µM*.
Screening CC(=O)O[C@@]12CO[C@@H]1C[C@H](O)[C@@]1(C)C(=O)[C@H](O)C3=C(C)[C@@H](OC(=O)[C@H](O)[C@@H](NC(=O)OC(C)(C)C)c4ccccc4)C[C@@](O)([C@@H](OC(=O)c4ccccc4)[C@H]21)C3(C)C returned TDP1 cell noCPT 0.0012µM* and TDP1 cell CPT 0.0011µM*.
For Cc1ccc2nc(/C(C#N)=C\c3ccc(N4CCCCC4)c([N+](=O)[O-])c3)[nH]c2c1 the results were TDP1 inh 7%, miR-21 reporter 16%, uPA surface inh -14%, TDP1 cell noCPT 10µM* and TDP1 cell CPT 21µM*.
Cc1ccc(NC(=O)C2CCN(S(=O)(=O)c3ccc4c(c3)NC(=O)C(C)S4)CC2)c(Cl)c1 (centres undefined) was read as TDP1 inh 3%, miR-21 reporter 24%, uPA surface inh inconclusive, TDP1 cell noCPT 21µM* and TDP1 cell CPT 13µM*.
Screening CCOC(=O)/C(C#N)=C\c1ccc(N2CCN(C/C=C/c3ccccc3)CC2)cc1 returned TDP1 inh 1%, miR-21 reporter -5%, uPA surface inh -2%, TDP1 cell noCPT 21µM* and TDP1 cell CPT inconclusive.
`Cc1c(C)c2c(OCC(=O)N3CCC(C(=O)NCC(C)C)CC3)cc3c(c2oc1=O)CCC(C)(C)O3` gave TDP1 inh 1%, miR-21 reporter -7%, uPA surface inh 0%, TDP1 cell noCPT -20% and TDP1 cell CPT -21%.
For CC1(Cn2ccnn2)[C@H](C(=O)O)N2C(=O)C[C@H]2S1(=O)=O (some centres undefined) the results were TDP1 inh 4%.
COc1ccc(C(=O)Nc2ccc(NC(=O)c3ccccn3)cn2)cc1 was read as TDP1 inh 0%, miR-21 reporter -23%, uPA surface inh -9%, TDP1 cell noCPT -20% and TDP1 cell CPT -7%.
Screening COCCCNc1nc2c(c(=O)n(Cc3ccccc3)c(=O)n2C)n1C returned miR-21 reporter 0%, TDP1 cell noCPT -21% and TDP1 cell CPT 7%.
COc1ccc(-c2cn3cc(Br)cnc3n2)cc1 was read as TDP1 inh 0%, miR-21 reporter -48%, uPA surface inh -9%, TDP1 cell noCPT inconclusive and TDP1 cell CPT 26µM*.
Screening COc1ccc(Nc2ncnc3scc(-c4ccc(OC)cc4)c23)cc1 returned TDP1 inh -3%, miR-21 reporter 19%, uPA surface inh -13%, TDP1 cell noCPT 4.6µM* and TDP1 cell CPT 2.9µM*.
